Data reported in PubChem BioAssay (NCI).
This is part of a sample that, as a whole, favours compounds with a hit. Of some 83,000 tested, about 20% had one in any assay.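 Activity criterion: percent growth below 10, measured after cells in 96-well plates were exposed to a single compound concentration for 48 hours.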 A number with no mark means an inactive call. The source made the active and inactive calls.

Tested on: SK-MEL-28 melanoma
Test: NCI-60 one-dose screen, 48 h (100 = growth as untreated, 0 = no growth, -100 = all killed)
Conditions: 10 µM unless noted
Method: Growth inhibition of the SK-MEL-28 human tumor cell line is measured as a screen for anti-cancer activity. Cells are grown in 96 well plates and exposed to the test compound for 48 hours. Compounds are tested at a single concentration, which is 10^-5 M for most compounds. The reported endpoint is percent growth (GI% or GIPRCNT), where numbers from 0 - 100% represent growth inhibition, and numbers from -100% - 0 represent cell death. For example, a value of 40 represents 60% growth inhibition. A value of 0 means no net growth occurred over the course of the experiment. A value of -40 indicates 40% of cells at the beginning of the experiment died by the end of the experiment. A value of -100 means all cells are dead at the end of the experiment.
NCI-60 Human Tumor Cell Lines Screen was performed using the standard one-dose NCI protocol, which is described in more detail at https://dtp.cancer.gov/discovery_development/nci-60/default.htm.
Compounds with GIPRCNT values below 10 were considered active. Activity score was based on GIPRCNT using the following formula: […]
Score is 0 for GIPRCNT values of 100 or above, 50 for GIPRCNT values of 0, and 100 for GIPRCNT values of -100.

CC(=O)CC/C=C(\C)[C@H](O)[C@H](C)C(=O)O[C@H]1C[C@H](C)C=C2C=C[C@@]3(C)O[C@@H](O)CC(=O)[C@]3(C)[C@H]21 was tested. Which growth did it give?
The growth was -40.7% (active).

How did the growth turn out when C/C(=N/NC(=O)Cn1c2ccccc2c2ccncc21)c1cccs1 was run?
The growth was 108%.

For Nc1c(C(=O)O)[nH]c(=O)[nH]c1=O, which growth is on record?
Its growth is 109%.

Which growth does the source give for Cc1cc(C)c(O)c(C(=O)CC(Br)C(=O)O)c1 (stereo not given) here?
The growth was 101%.

Which growth does the source give for O=S(=O)(O)c1ccc(F)cc1 here?
The growth was 111%.

For O=C(C[n+]1cccc(Br)c1)c1ccc2c(c1)CCCC2, which growth is on record?
The growth was 105%.

Which growth does the source give for CN1CCN(CC(O)COc2c(Br)c(Br)c(Br)c3c2OC(C)(C)C3)CC1 (stereo not given) here?
Its growth is -89.2% (active).

How did the growth turn out when O=[N+]([O-])c1cccc(C2c3ccccc3Oc3ccccc32)c1 was run?
Its growth is 107%.

Which growth does the source give for O=C(NNC(=O)c1ccc([N+](=O)[O-])cc1)c1ccc([N+](=O)[O-])cc1 here?
The growth was 109%.

How did the growth turn out when COc1cc(NC(C)CCCN2C(=O)c3ccccc3C2=O)c2nccc(C)c2c1OC (stereo not given) was run?
The growth was 113%.

For CCc1c(C)c2cc3c(c(C)c2oc1=O)OCC(=O)N3, which growth is on record?
The growth was 92.7%.

How did the growth turn out when O=c1c2ccccc2sc2c(N3CCCC3)nc3ccccc3c12 was run?
Its growth is 120%.

Which growth does the source give for Cc1nssc1=S here?
Its growth is 101%.

S=c1[nH]nc(Cn2c3ccccc3c3ccncc32)o1 was tested. Which growth did it give?
The growth was 101%.

How did the growth turn out when c1ccc(OCC[P+](c2ccccc2)(c2ccccc2)c2ccccc2)cc1 was run?
Its growth is 26.1%.

CS(=O)(=O)Nc1cccc(-c2ccc3ncnc(Nc4cncc(Cl)c4)c3c2)c1 was tested. Which growth did it give?
Its growth is 43.7%.

For CC1OC(n2c3ccccc3c3c4c(c5c6ccccc6[nH]c5c32)C(=O)N(CCN[C@@H]2CCC[C@H]2N)C4=O)CC(O)C1O (stereo not given in full), which growth is on record?
The growth was 45.3%.

Which growth does the source give for CC(/C=C/C=C(\C)[C@H](O)[C@H](C)C(=O)O[C@H]1C[C@H](C)C=C2C=C[C@@]3(C)O[C@@H](O)CC(=O)[C@]3(C)[C@H]21)=C\C=C\C(=O)O here?
The growth was -0.848% (active).

With Nc1nc2ccc(CNc3ccc(C(=O)NC(CC(=O)O)C(=O)O)cc3)cc2c(=O)[nH]1 (stereo not given) as the compound, how does the growth read?
Its growth is 106%.

With COc1ccc(CCNC=O)cc1OC as the compound, how does the growth read?
The growth was 106%.

Which growth does the source give for NN=C(c1ccc(Cl)cc1)c1ccc(Cl)cc1 here?
The growth was 117%.

How did the growth turn out when CCCCCC/C=N/Nc1ccc([N+](=O)[O-])cn1 was run?
Its growth is 109%.

For N#Cc1c(N)nc(Cl)c(C#N)c1C(=O)c1ccccc1, which growth is on record?
The growth was 11.6%.

With CCC(C)Nc1ccc(N)cc1 (stereo not given) as the compound, how does the growth read?
Its growth is 71.6%.

Which growth does the source give for COc1ccc(Cl)cc1NC(=O)c1cc2c(n1C)-c1nc(NC(=O)C(C)C)sc1CC2 here?
Its growth is 95.1%.

For COc1ccc(NC(=O)COCCOCCNC[C@@H]2C(=O)O[C@H]3[C@H]2CC/C(COC(=O)OC/C2=C/CC[C@@]4(C)O[C@H]4[C@H]4OC(=O)[C@@H](CN(C)C)[C@@H]4CC2)=C\CC[C@@]2(C)O[C@@H]32)c(O)c1C(N)=O, which growth is on record?
The growth was -6.54% (active).

Which growth does the source give for CC1=C[S+](c2ccccc2)c2cccc3cc4ccccc4c1c23 (stereo not given) here?
The growth was 11.5%.

For Cc1ccc(-c2cn3cc([N+](=O)[O-])ccc3n2)cc1, which growth is on record?
Its growth is 94.3%.

Which growth does the source give for CC(=O)n1cc(/C=C2\N=C(c3ccc(Cl)cc3)N(c3ccc(S(=O)(=O)Nc4nccs4)cc3)C2=O)c2ccccc21 here?
Its growth is 82.2%.

For CCN(CC)CCN1C(=O)c2c(c3c4ccccc4[nH]c3c3[nH]c4ccccc4c23)C1=O, which growth is on record?
The growth was 96.3%.

How did the growth turn out when Nc1ncc(-c2ccc3ncnc(Nc4ccc(F)c(Cl)c4)c3c2)cn1 was run?
The growth was 102%.

How did the growth turn out when Fc1ccc(/C=N/n2c(-c3cc(Cl)cc(Cl)c3Cl)nn(CNc3ccc(Cl)nn3)c2=S)cc1 was run?
Its growth is 108%.

CC(C)(C)C(=O)Nc1nc2c(s1)CCc1ccn(S(=O)(=O)c3ccccc3)c1-2 was tested. Which growth did it give?
Its growth is 101%.

For C=C1c2c(Cl)ccc(O)c2C(O)=C2C(=O)[C@]3(O)C(O)=C(C(N)=O)C(=O)[C@@H](N(C)C)[C@@H]3[C@@H](O)[C@H]12, which growth is on record?
Its growth is 25.8%.

With NS(=O)(=O)c1ccc(CCN2C(=O)/C(=C\c3ccc(Cl)cc3)C=C2c2ccc(Oc3ccccc3)cc2)cc1 as the compound, how does the growth read?
The growth was 79.8%.

How did the growth turn out when CCOC(=O)c1cnc2c(OC)ccc(OC)c2c1Cl was run?
The growth was 120%.

With NS(=O)(=O)c1ccc(Nc2nc(O)c(/C=C3\C=Nc4ccccc43)s2)cc1 as the compound, how does the growth read?
Its growth is 110%.

Which growth does the source give for COc1ccc(CNc2nc3ccccc3c3c(=O)c4ccccc4sc23)cc1OC here?
The growth was 93.3%.

With Nc1nccc2c1ccn2-c1ccc(NC(=O)c2ccc(N3CCOCC3)c(C(F)(F)F)c2)cc1 as the compound, how does the growth read?
Its growth is 48.9%.

CC1(C)N=C(N)N=C(N)N1c1cccc(CCCCc2ccccc2)c1 was tested. Which growth did it give?
Its growth is 42.6%.
